Biological target: SIAE
Experiment: pooled miR-30 sensor sort-seq; sequence = guide strand
Conditions: shRNA
Further: reference of the scale not given here.

| Sequence | sensor-assay potency score (higher = more potent) |
| --- | --- |
| TTGAGGTCCAATTTGTCTGTAG | 0.183 |
| TAATCCATCAGTAAACTGCATT | -1.07 |
| TTATTTTCTCCAAAGTCTGTTG | -0.694 |
| TACAGAGCCAGACATCTCCAAA | -1.12 |
| TTAAATATCTGTAACACAGTCA | 0.571 |
| TTTCACACTGGTCACTTTCTTC | -0.603 |
| TAGACAACTCCCTTGTAGCATT | -0.9 |
| TATCTTGTTGTCCTTTTTCTGC | -1.26 |
| TTTAACTCGAACAACAGTTTGC | -0.109 |

Biological target: SIK3
Experiment: as above
Conditions: shRNA

| Sequence | sensor-assay potency score (higher = more potent) |
| --- | --- |
| TAAATCACGATGAACAATGTTC | -0.457 |
| TCTGTTTGAACTTCCGACGTGC | 0.851 |
| TCTAACACCAACATATGGCGGA | 0.184 |
| TACATAAGCATCGTCGCTGTTC | -0.402 |
| TTAGTTGTTGGCATTCAGCTAT | -0.107 |
| TTATCTATGATCTTGATAGCAA | -0.377 |
| TATGATCTTGATAGCAACCTTG | -0.675 |
| TTCATAATTTGAACTTCCCGGA | -0.153 |
| TACTTGAACTCTTACTGTCTTG | -0.689 |
| TAGCTGAGCAGAATGTCTGTAA | -0.0523 |
| TTGAACTCTTACTGTCTTGGAA | -0.119 |
| TTAATGACTGCAGTGTCTGTTC | -0.0807 |

Biological target: SIPA1L2
Experiment: as above
Conditions: shRNA

| Sequence | sensor-assay potency score (higher = more potent) |
| --- | --- |
| TTGTTCATCAAGCTTGAGCAGC | -0.923 |
| TTCAGCACAGTTGTCTACCGAG | -0.567 |
| TACAACATTCTTGGAATCCTTT | -0.254 |
| TAGCGCTTCACTTTCTCCCTGT | 0.691 |
| TAGCTTGTGCTTCTCTTCTTGT | -0.716 |
| TTGAACTTTGAAGAGGCTCTGC | 0.37 |
| TACTTTTTGAACAGTGAGCTGA | 0.29 |
| TTGTCTTGTTTTTCCTTCCGAA | -0.306 |
| TTATACATCTCTTCCTCTGTGC | 0.628 |
| TTGTCGAAGAATTAATTCCAGC | -1.01 |
| TAACAGTTCGAAGCTTTCGGAA | -0.928 |
| TAATCTAATCCTGAGATGCGGA | -0.642 |

Biological target: SIRPD
Experiment: as above
Conditions: shRNA

| Sequence | sensor-assay potency score (higher = more potent) |
| --- | --- |
| TTACTCTGGGAAAGTTACCTTG | -0.709 |
| TTTGTTATTTACTTGTACGTTC | 0.326 |
| AAATTGTAGATTAATTTCCGGT | -0.422 |
| TTGCACATGGAACACATGTGTG | -0.922 |
| TTGAACCACAAGACAGGTCCAT | -0.0742 |
| TTGGATTCTGCTCAGTAACAAA | -1.61 |
| TTGTAGATTAATTTCCGGTTTG | -0.577 |
